The text below walks through data of PubChem BioAssay (NCI).

Molecules are shown by their SMILES. This is part of a sample that, as a whole, favours compounds with a hit. Of some 79,000 tested, about 15% had one in any assay. Calls of active or inactive are those of the source. Rule as the data show it: active = growth inhibition above about 70%; inactive = the rest.

The nature of the first experiment: NCI Yeast Anticancer Drug Screen. Data for the rad14 strain (AID 159).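 Also: 0% = growth of vehicle-treated control cultures.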 Particulars: S. cerevisiae rad14 strain growth inhibition; at 3.7 µM; active compounds read high. The method in brief: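 Here, inhibition of yeast growth was measured after compound exposure, using a strain with a genetic defect in DNA damage repair and vehicle-treated cultures as the reference.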
Regarding `C=CC(C)(O)CCC1C(=C)C(O)CC2C(C)(C)CCCC12C` (stereo not drawn), the growth inhibition is -20% (inactive).
On to `S=C(Nc1ccc(Cl)c(Cl)c1)SCc1ccc2c(c1)OCO2`, for which the growth inhibition is 54% (inactive).
Same read-out and setting: the value for `COc1cc(C2C3=C(COC3=O)Oc3cc4c(cc32)OCO4)ccc1O` (stereo not drawn) was -1% (inactive); that for `S=C(Nc1ccc(Cl)cc1)SC1CCCCC1` was -20% (inactive); that for `Nc1nc(-c2cccnc2)cc(-c2cc(-c3cccnc3)nc(N)n2)n1` was 2% (inactive).
Same read-out and setting: the value for `COC1=CC(=O)C2C(C1=O)C(c1ccc(Cl)cc1)[C@@H]2C` (stereo partly drawn) was 12% (inactive); that for `c1ccc(-c2nc3cccnc3s2)cc1` was 0% (inactive); that for `O=[N+]([O-])c1cc(CCl)ccc1CCl` was 13% (inactive).
For `COc1ccc(/C=C2\SC(=S)N(/C=C/c3nc4ccccc4[nH]c3=O)C2=O)cc1OC`, the growth inhibition is 4% (inactive).
The same measure, in the same setting: the value for `CCCN(CCC)CC(O)c1cc(-c2ccc(Cl)cc2)nc2c(C)c(Cl)ccc12` (stereo not drawn) was 13% (inactive); that for `O=C(Nc1ccccc1)OCCc1ccc(Cl)c(Cl)c1` was 1% (inactive); that for `CC(O)C(O)C(O)C(/C=N\Nc1ccccc1)=N/Nc1ccccc1` (stereo not drawn) was -1% (inactive).
The same measure, in the same setting: then `C#CCCCc1ccccc1`, with -39% (inactive).
For `CC(=O)Cc1ccc[cH-]1.[Fe+2].c1cc[cH-]c1`, the growth inhibition was -5% (inactive).
On to `Cc1cc(I)ccc1N`, for which the growth inhibition was -15% (inactive).
On the same count and under the same terms, then `FC(F)(F)c1cc(NC(=S)N2c3ccccc3-n3cccc3C2c2cccnc2)cc(C(F)(F)F)c1` (stereo not drawn), with 0% (inactive); and `CC(C)(CN1CCCCC1)C(=O)CC(SCCS(=O)(=O)O)c1ccc(Br)cc1` (stereo not drawn), with 19% (inactive); and `C[Si](C)(C)CNC(=O)OCc1ccccc1`, with -1% (inactive).
As for `CC(C(=O)N1C(=O)N(C(=O)[C@H](C)C(O)c2ccccc2)[C@H](c2ccccc2)[C@H]1c1ccccc1)[C@@H](O)c1ccccc1` (stereo partly drawn), the growth inhibition is -12% (inactive).
The same measure, in the same setting: then `Oc1cccc2c(Cl)ccnc12`, with 99% (active); and `O=C1C=CC(=C(c2ccccc2)c2ccccc2)c2ccccc21`, with 2% (inactive); and `S=C(S)NN1CCOCC1`, with 36% (inactive).

Staying with this experiment, now noted: S. cerevisiae rad14 strain growth inhibition; at 11.0 µM; active compounds read high.
In the case of `C/C(=N\NC(=S)SCc1ccccc1)c1ccccn1`, the growth inhibition is 31% (inactive).
On to `CC[C@@]1(O)C(=O)OCc2c1cc1n(c2=O)Cc2cc3c(N)cccc3nc2-1`, for which the growth inhibition is -25% (inactive).
On the same count and under the same terms, the value for `CN(C)c1ccc(Sc2ccc3nc(N)nc(N)c3c2)cc1` was -9% (inactive).
Same read-out and setting: then `CC(=O)OCCOCNC(=S)N/N=C(\C)c1cnccn1`, with 5% (inactive); and `COc1ccc(C2c3cc4c(cc3OC(C)(O)C2C)OCO4)c(OC)c1` (stereo not drawn), with -4% (inactive).
On the same count and under the same terms, the value for `COc1cc(C2SCC(=O)N2c2ccc(-c3ccc(-n4c(-c5ccccc5)nc5ccccc5c4=O)cc3)cc2)cc(OC)c1OC` (stereo not drawn) was 4% (inactive); that for `COc1ccc(Br)c(C(=O)Sc2nnnn2-c2cccc(Cl)c2)c1` was -30% (inactive).
As to `O=C(NNc1ccnc2cc(Cl)ccc12)/C(=C\c1ccccc1Cl)NC(=O)c1ccccc1`, the growth inhibition was 1% (inactive).
In the case of `CSC(=S)Nc1cccc(C)n1`, the growth inhibition was 9% (inactive).
Consider `O=C(/C=C\c1ccc(Cl)cc1Cl)c1cccs1`, for which the growth inhibition is 5% (inactive).
As to `COc1ccc(-c2cn(-c3ccc(I)cc3)c3ncnc(N)c23)cc1`, the growth inhibition is -12% (inactive).
With `CN(C)c1ccc(C(C#N)=C(C#N)C#N)cc1`, the growth inhibition was 10% (inactive).
Take `COc1cc(/C=C2\CCc3ccccc3C2=O)cc(OC)c1OC`: the growth inhibition is -44% (inactive).
With `CC(C)/C(Cl)=N\OC(=O)Nc1cccc(Cl)c1`, the growth inhibition was 0% (inactive).
`CC1(C)[C@@H]2CC[C@]1(C)[C@H](OC(=O)CSC#N)C2`: the growth inhibition is 12% (inactive).
The same measure, in the same setting: the value for `NNC(=O)CCc1ccc2ccc3ccccc3c2c1` was -3% (inactive).
As for `COc1ccc(/C(C)=N/OC(=O)c2c(-c3ccccc3Cl)noc2C)cc1CN1CCOCC1`, the growth inhibition is -20% (inactive).
The same measure, in the same setting: the value for `C=CC(C)(O)CCC1C(=C)C(O)CC2C(C)(C)CCCC12C` (stereo not drawn) was -18% (inactive); that for `S=C(Nc1ccc(Cl)c(Cl)c1)SCc1ccc2c(c1)OCO2` was 100% (active).
With `COc1cc(C2C3=C(COC3=O)Oc3cc4c(cc32)OCO4)ccc1O` (stereo not drawn), the growth inhibition is -6% (inactive).
In the case of `S=C(Nc1ccc(Cl)cc1)SC1CCCCC1`, the growth inhibition was 27% (inactive).
As to `Nc1nc(-c2cccnc2)cc(-c2cc(-c3cccnc3)nc(N)n2)n1`, the growth inhibition is -1% (inactive).
On the same count and under the same terms, the value for `COC1=CC(=O)C2C(C1=O)C(c1ccc(Cl)cc1)[C@@H]2C` (stereo partly drawn) was 98% (active); that for `c1ccc(-c2nc3cccnc3s2)cc1` was -2% (inactive); that for `O=[N+]([O-])c1cc(CCl)ccc1CCl` was 38% (inactive).
For the compound `COc1ccc(/C=C2\SC(=S)N(/C=C/c3nc4ccccc4[nH]c3=O)C2=O)cc1OC`, the growth inhibition was 26% (inactive).
